Test results from PubChem BioAssay AID1159580 (chemical genetic matrix, 2015).
“And” between values parts separate entries of the source, which are not always exact repeats. Identical values can stand only once. The campaign covered roughly 5,500 compounds. About 2,000 (36%) were called active. Not shown: some 18% with an inconclusive outcome. Cut-off read from the data, not from the text of the source: active = normalized growth mostly below about 0.91 (no sharp cut-off); inconclusive = no clear call, values can overlap the other calls; inactive = mostly above about 0.92. Some of the results follow.

Assay: chemical genetic growth profiling, strain panel (AID 1159580);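 note: tested at 20 µM; growth read once vehicle control cultures reached saturation at 30 °C; 1 = growth at the plate median or of vehicle wells; lower values mean less growth of the strain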
Conditions: S. cerevisiae deletion strains, growth OD
[1] = locus YHR030C, strain SLT2, hits give low values
[2] = locus YHR079C, strain IRE1, hits give low values
[3] = locus YJL095W, strain BCK1, hits give low values
[4] = locus YJR066W, strain TOR1, hits give low values
[5] = locus YLR113W, strain HOG1, hits give low values
[6] = locus YNL183C, strain NPR1, hits give low values
[7] = locus YOR231W, strain MKK1, hits give low values
[8] = locus YPL256C, strain CLN2, hits give low values

Measured: normalized growth

C[C@H]1CC2C([C@@H](O)C[C@@]3(C)C2CC[C@]3(O)C(=O)COC(=O)CCC(=O)O)[C@@]2(C)C=CC(=O)C=C12 (some centres undefined)
inactive: [1] 0.999 | [2] 1.02 | [3] 1.02 | [4] 1 | [5] 1.04 | [6] 0.995 | [7] 1.06 | [8] 1.03

CC1=C2[C@H]3OC(=O)[C@@H](C)[C@@H]3CC[C@@]2(C)C=CC1=O
inactive: locus YAL013W, strain DEP1, hits give low values 1.01 | locus YAL021C, strain ccr4, hits give low values 0.97 | locus YAL026C, strain drs2, hits give low values 0.968 | locus YAL030W, strain snc1, hits give low values 0.982 | locus YBL061C, strain skt5, hits give low values 0.968 | locus YBR009C, strain hhf1, hits give low values 0.975 | locus YBR021W, strain FUR4, hits give low values 0.972 | locus YBR023C, strain chs3, hits give low values 0.953 | locus YBR171W, strain sec66, hits give low values 0.962 | locus YBR229C, strain ROT2, hits give low values 1.01 | locus YBR231C, strain swc5, hits give low values 0.992 | locus YBR279W, strain paf1, hits give low values 0.994 | locus YCL011C, strain gbp2, hits give low values 0.979 | locus YCL016C, strain dcc1, hits give low values 0.995 | locus YCL029C, strain bik1, hits give low values 1.04 | locus YCL061C, strain MRC1, hits give low values 0.976 | locus YCL069W, strain vba3, hits give low values 0.967 | locus YCR088W, strain abp1, hits give low values 0.976 | locus YDL005C, strain med2, hits give low values 0.964 | locus YDL035C, strain GPR1, hits give low values 1.02 | locus YDL040C, strain nat1, hits give low values 0.979 | locus YDL074C, strain BRE1, hits give low values 1.02 | locus YDL101C, strain DUN1, hits give low values 1.02 | locus YDL185W, strain tfp1, hits give low values 1.02 | locus YDL192W, strain arf1, hits give low values 1.03 | locus YDR001C, strain nth1, hits give low values 0.98 | locus YDR069C, strain doa4, hits give low values 0.946 | locus YDR101C, strain arx1, hits give low values 1.01 | locus YDR137W, strain rgp1, hits give low values 0.972 | locus YDR159W, strain sac3, hits give low values 0.941 | locus YDR162C, strain NBP2, hits give low values 1.02 | locus YDR195W, strain ref2 0.953 | locus YDR297W, strain sur2, hits give low values 0.968 | locus YDR318W, strain mcm21, hits give low values 1.04 | locus YDR334W, strain swr1, hits give low values 0.96 | locus YDR335W, strain msn5, hits give low values 0.987 | locus YDR388W, hits give low values 1.01 | locus YDR392W, strain spt3, hits give low values 0.99 | locus YDR502C, strain sam2, hits give low values 1.02 | locus YEL003W, strain gim4, hits give low values 0.98 | locus YEL037C, strain rad23, hits give low values 0.978 | locus YEL061C, strain CIN8 (second series), hits give low values 0.972 | locus YEL061C, strain CIN8, hits give low values 1.01 | locus YER015W, strain faa2, hits give low values 0.974 | locus YER016W, strain bim1, hits give low values 0.978 | locus YER110C, hits give low values 1.02 | locus YER111C, strain swi4, hits give low values 0.963 | locus YER155C, strain BEM2 (second series), hits give low values 0.946 | locus YER155C, strain BEM2, hits give low values 1 | locus YER167W, strain BCK2, hits give low values 1.01 | locus YFR010W, strain ubp6, hits give low values 0.953 | locus YGL078C, strain dbp3, hits give low values 1.02 | locus YGL086W, strain mad1, hits give low values 1.01 | locus YGL167C, strain pmr1, hits give low values 0.963 | locus YGL173C, strain kem1, hits give low values 0.974 | locus YGL227W, strain vid30, hits give low values 0.984 | locus YGL240W, strain doc1, hits give low values 0.963 | locus YGL248W, strain PDE1, hits give low values 1.03 | locus YGL253W, strain hxk2, hits give low values 0.98 | locus YGR078C, strain PAC10, hits give low values 1.02 | locus YGR135W, strain pre9, hits give low values 1.03 | locus YGR229C, strain SMI1, hits give low values 1.05 | locus YGR252W, strain gcn5, hits give low values 0.991 | locus YHR013C, strain ard1, hits give low values 0.956 | locus YHR027C, strain rpn1, hits give low values 0.986 | [1] 0.981 | locus YHR079C, strain IRE1 (second series), hits give low values 1.02 | [2] 1 | locus YHR094C, strain hxt1, hits give low values 1.03 | locus YHR129C, strain ARP1, hits give low values 1.01 | locus YHR142W, strain chs7, hits give low values 0.98 | locus YHR200W, strain rpn10, hits give low values 1.01 | locus YIL066C, strain RNR3, hits give low values 1.02 | locus YIL073C, strain SPO22, hits give low values 1.06 | locus YIL125W, strain kgd1, hits give low values 1.02 | locus YIR030C, strain dcg1, hits give low values 1.02 | locus YJL092W, strain hpr5, hits give low values 0.975 | locus YJL095W, strain BCK1 (second series), hits give low values 0.964 | [3] 1.03 and 0.993 | locus YJL115W, strain asf1, hits give low values 0.973 | locus YJL129C, strain trk1, hits give low values 0.962 | locus YJL134W, strain LCB3, hits give low values 1.01 | locus YJL154C, strain vps35, hits give low values 0.98 | locus YJL164C, strain tpk1, hits give low values 0.984 | locus YJL166W, strain qcr8, hits give low values 0.969 | locus YJL168C, strain set2, hits give low values 1.02 | locus YJL187C, strain SWE1 (second series), hits give low values 1.02 | locus YJL187C, strain SWE1, hits give low values 0.966 | locus YJR043C, strain POL32, hits give low values 1.01 | [4] 0.956 | locus YJR075W, strain HOC1, hits give low values 1.02 | locus YKL009W, strain mrt4, hits give low values 1.03 | locus YKL068W, hits give low values 0.995 | locus YKL085W, strain MDH1 (second series), hits give low values 1.02 | locus YKL085W, strain MDH1, hits give low values 1.02 | locus YKL160W, strain elf1, hits give low values 0.994 | locus YKL190W, strain CNB1, hits give low values 1.01 | locus YKR001C, strain vps1, hits give low values 1.03 | locus YKR026C, strain gcn3, hits give low values 0.965 | locus YKR091W, strain srl3, hits give low values 0.983 | locus YLL001W, strain dnm1, hits give low values 0.996 | locus YLL026W, hits give low values 0.995 | locus YLL041C, strain sdh2, hits give low values 0.998 | locus YLR027C, strain aat2, hits give low values 0.979 | locus YLR039C, strain RIC1, hits give low values 1.04 | locus YLR058C, strain SHM2, hits give low values 1.02 | locus YLR102C, strain apc9, hits give low values 1.03 | [5] 0.963 | locus YLR221C, strain rsa3, hits give low values 0.959 | locus YLR258W, strain gsy2, hits give low values 0.985 | locus YLR262C, strain YPT6 (second series), hits give low values 0.997 | locus YLR262C, strain YPT6, hits give low values 1.06 | locus YLR268W, strain sec22, hits give low values 1.02 | locus YLR320W, strain mms22, hits give low values 0.978 | locus YLR342W, strain FKS1 (second series), hits give low values 1.01 | locus YLR342W, strain FKS1, hits give low values 0.974 | locus YLR357W, strain rsc2, hits give low values 0.948 | locus YLR370C, strain arc18, hits give low values 0.977 | locus YLR371W, strain rom2, hits give low values 1.01 | locus YLR384C, strain iki3, hits give low values 0.96 | locus YLR418C, strain cdc73, hits give low values 1.03 | locus YML016C, strain PPZ1, hits give low values 1.02 | locus YML032C, strain rad52, hits give low values 1.02 | locus YML120C, strain ndi1, hits give low values 1.01 | locus YML124C, strain tub3, hits give low values 1.02 | locus YMR058W, strain fet3, hits give low values 0.977 | locus YMR078C, strain ctf18, hits give low values 1.04 | locus YMR125W, strain sto1, hits give low values 0.968 | locus YMR129W, hits give low values 0.997 | locus YMR205C, strain PFK2, hits give low values 0.982 | locus YMR223W, strain ubp8, hits give low values 1.01 | locus YMR231W, strain pep5, hits give low values 0.973 | locus YMR263W, strain SAP30, hits give low values 1.02 | locus YMR307W, strain GAS1, hits give low values 1.05 | locus YNL067W, strain RPL9B, hits give low values 1.02 | locus YNL071W, strain lat1, hits give low values 0.994 | locus YNL153C, strain GIM3, hits give low values 1.03 | [6] 0.951 | locus YNL209W, strain ssb2, hits give low values 0.981 | locus YNL233W, strain BNI4, hits give low values 1.02 | locus YNL248C, strain rpa49, hits give low values 0.962 | locus YNL250W, strain rad50, hits give low values 1.04 | locus YNL271C, strain bni1, hits give low values 1.02 | locus YNL298W, strain CLA4, hits give low values 1.03 | locus YNL307C, strain MCK1, hits give low values 1.03 | locus YNL322C, strain KRE1 (second series), hits give low values 0.954 | locus YNR049C, strain mso1, hits give low values 0.983 | locus YNR052C, strain pop2, hits give low values 1.01 | locus YOL012C, strain htz1 0.992 | locus YOL147C, strain pex11, hits give low values 1.02 | locus YOR001W, strain rrp6, hits give low values 0.939 | locus YOR061W, strain CKA2, hits give low values 1.02 | locus YOR069W, strain VPS5, hits give low values 1.01 | locus YOR070C, strain gyp1, hits give low values 0.984 | locus YOR080W, strain dia2, hits give low values 0.97 | locus YOR083W, strain WHI5, hits give low values 1.01 | locus YOR106W, strain vam3, hits give low values 1 | locus YOR136W, strain idh2, hits give low values 1.01 | locus YOR144C, strain elg1, hits give low values 1.02 | locus YOR184W, strain ser1, hits give low values 1.03 | [7] 0.965 | locus YOR265W, strain rbl2, hits give low values 0.99 | locus YOR270C, strain vph1, hits give low values 0.926 | locus YOR290C, strain snf2, hits give low values 0.982 | locus YOR316C, strain cot1, hits give low values 1.02 | locus YPL051W, strain arl3, hits give low values 0.987 | locus YPL078C, strain atp4, hits give low values 0.988 | locus YPL106C, strain sse1, hits give low values 0.96 | locus YPL240C, strain hsp82, hits give low values 0.964 | locus YPL241C, strain CIN2, hits give low values 1.01 | [8] 0.977 | locus YPR119W, strain clb2, hits give low values 1.01 | locus YPR141C, strain kar3, hits give low values 1.02 | locus YPR163C, strain tif3, hits give low values 1.03 | locus YPR167C, strain met16, hits give low values 1.02 | strain wtn01, hits give low values 1
